Assay results: the supplement of paper PMC11732987, “Enantioselective OTUD7B fragment discovery through chemoproteomics screening and high-throughput optimisation” (Communications Chemistry, 2025)

Columns and labels:
Assay in all cases: log2 ratio of Biotin-Ahx-Ub-VS probe labelling (fragment/DMSO); higher = less target engagement (more negative = stronger competition), active = hit call of the paper (q ≤ 0.05, log2 ratio ≤ -1)
Conditions in all cases: compound concentration: 200 uM; treatment time: 3 h
USP42 = target: T1, USP42 (UniProt Q9H9J4)
T1 sequence (whole entry): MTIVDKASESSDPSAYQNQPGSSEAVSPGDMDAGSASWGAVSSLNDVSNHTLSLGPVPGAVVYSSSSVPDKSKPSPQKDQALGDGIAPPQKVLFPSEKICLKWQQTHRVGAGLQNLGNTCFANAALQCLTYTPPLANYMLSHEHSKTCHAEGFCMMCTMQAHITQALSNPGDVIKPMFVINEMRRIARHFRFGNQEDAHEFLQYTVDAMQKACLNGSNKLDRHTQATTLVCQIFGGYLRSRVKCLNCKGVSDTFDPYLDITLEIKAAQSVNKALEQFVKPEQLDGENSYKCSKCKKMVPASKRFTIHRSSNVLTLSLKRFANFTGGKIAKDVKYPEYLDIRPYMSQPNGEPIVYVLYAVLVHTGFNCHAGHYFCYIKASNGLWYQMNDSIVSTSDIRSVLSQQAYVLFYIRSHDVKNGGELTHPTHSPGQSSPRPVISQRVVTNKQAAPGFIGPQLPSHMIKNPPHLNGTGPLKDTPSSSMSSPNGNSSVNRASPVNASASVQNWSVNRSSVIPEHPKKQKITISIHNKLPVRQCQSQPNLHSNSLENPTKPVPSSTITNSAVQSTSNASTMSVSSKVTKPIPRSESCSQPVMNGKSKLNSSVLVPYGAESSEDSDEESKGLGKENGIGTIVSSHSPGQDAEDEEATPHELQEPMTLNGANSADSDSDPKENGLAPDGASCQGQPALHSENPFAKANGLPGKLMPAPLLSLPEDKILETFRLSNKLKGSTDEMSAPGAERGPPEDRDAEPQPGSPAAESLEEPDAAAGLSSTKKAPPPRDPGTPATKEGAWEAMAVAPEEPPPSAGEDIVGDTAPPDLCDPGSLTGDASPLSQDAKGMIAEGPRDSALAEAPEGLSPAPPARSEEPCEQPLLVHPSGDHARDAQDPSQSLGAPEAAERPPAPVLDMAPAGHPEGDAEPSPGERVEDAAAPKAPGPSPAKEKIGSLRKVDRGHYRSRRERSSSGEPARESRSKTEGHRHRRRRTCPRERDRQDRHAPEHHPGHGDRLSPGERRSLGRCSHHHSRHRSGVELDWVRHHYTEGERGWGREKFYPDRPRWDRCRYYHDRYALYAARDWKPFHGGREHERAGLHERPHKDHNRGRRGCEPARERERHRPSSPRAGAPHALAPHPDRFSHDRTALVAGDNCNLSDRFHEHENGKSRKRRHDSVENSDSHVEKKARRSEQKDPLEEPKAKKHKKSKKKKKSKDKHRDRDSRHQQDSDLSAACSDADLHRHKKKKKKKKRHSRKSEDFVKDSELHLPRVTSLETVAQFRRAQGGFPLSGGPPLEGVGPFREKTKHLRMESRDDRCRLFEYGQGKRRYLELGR
Summary of the method: (§1)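 Triplicate samples of HEK293T lysate, 495 µg each, received fragment at 200 µM or vehicle for 3 h, followed by Biotin-Ahx-Ub-VS (0.5 µM final) for 1 h. After NeutrAvidin enrichment of labelled DUBs and LysC/trypsin digestion, peptides were run by diaPASEF LC-MS/MS. The values are average log2 fragment/vehicle ratios from global-median-normalised Spectronaut label-free quantities, tested by unpaired t-test on proteins having ≥2 unique peptides.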

USP46 = USP46 (UniProt P62068)
Summary of the method: as §1

USP47 = target: T2, USP47 (UniProt Q96K76)
T2 sequence (whole entry): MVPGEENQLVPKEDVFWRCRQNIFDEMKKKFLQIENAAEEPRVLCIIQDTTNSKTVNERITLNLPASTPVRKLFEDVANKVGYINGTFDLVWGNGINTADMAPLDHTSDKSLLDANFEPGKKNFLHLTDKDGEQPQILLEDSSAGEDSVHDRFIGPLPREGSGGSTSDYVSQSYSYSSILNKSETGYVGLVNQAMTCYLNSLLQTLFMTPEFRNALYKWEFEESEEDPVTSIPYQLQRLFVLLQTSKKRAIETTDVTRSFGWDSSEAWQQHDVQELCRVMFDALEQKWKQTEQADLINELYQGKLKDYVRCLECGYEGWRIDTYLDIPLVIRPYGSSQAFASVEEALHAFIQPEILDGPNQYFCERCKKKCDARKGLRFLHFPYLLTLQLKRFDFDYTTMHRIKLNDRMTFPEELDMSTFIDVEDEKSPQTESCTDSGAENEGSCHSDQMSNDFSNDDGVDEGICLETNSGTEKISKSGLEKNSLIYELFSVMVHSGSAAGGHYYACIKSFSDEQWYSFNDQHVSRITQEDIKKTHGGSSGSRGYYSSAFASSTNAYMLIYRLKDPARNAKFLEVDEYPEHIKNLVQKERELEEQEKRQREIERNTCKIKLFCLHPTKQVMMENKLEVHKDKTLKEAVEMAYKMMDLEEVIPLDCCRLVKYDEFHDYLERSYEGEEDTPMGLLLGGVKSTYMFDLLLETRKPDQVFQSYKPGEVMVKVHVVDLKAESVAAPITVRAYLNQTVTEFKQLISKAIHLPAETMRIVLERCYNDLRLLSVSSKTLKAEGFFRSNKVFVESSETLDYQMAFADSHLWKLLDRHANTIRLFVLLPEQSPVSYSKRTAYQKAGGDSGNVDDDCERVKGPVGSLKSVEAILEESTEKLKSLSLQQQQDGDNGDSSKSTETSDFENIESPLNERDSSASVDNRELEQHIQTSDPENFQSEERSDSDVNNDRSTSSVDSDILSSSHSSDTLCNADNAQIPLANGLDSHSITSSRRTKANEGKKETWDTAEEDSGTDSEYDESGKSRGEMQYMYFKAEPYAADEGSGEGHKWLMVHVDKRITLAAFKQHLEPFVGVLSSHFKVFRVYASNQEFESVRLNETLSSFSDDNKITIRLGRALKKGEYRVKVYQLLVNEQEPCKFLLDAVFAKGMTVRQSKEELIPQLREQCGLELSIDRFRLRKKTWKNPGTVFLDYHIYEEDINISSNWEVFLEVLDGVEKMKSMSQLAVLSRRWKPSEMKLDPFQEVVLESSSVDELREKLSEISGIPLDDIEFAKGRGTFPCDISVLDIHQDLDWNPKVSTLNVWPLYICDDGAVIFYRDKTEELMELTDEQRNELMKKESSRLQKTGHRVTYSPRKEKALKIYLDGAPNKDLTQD
Summary of the method: as §1

USP48 = target: T3, USP48 (UniProt Q86UV5)
T3 sequence (whole entry): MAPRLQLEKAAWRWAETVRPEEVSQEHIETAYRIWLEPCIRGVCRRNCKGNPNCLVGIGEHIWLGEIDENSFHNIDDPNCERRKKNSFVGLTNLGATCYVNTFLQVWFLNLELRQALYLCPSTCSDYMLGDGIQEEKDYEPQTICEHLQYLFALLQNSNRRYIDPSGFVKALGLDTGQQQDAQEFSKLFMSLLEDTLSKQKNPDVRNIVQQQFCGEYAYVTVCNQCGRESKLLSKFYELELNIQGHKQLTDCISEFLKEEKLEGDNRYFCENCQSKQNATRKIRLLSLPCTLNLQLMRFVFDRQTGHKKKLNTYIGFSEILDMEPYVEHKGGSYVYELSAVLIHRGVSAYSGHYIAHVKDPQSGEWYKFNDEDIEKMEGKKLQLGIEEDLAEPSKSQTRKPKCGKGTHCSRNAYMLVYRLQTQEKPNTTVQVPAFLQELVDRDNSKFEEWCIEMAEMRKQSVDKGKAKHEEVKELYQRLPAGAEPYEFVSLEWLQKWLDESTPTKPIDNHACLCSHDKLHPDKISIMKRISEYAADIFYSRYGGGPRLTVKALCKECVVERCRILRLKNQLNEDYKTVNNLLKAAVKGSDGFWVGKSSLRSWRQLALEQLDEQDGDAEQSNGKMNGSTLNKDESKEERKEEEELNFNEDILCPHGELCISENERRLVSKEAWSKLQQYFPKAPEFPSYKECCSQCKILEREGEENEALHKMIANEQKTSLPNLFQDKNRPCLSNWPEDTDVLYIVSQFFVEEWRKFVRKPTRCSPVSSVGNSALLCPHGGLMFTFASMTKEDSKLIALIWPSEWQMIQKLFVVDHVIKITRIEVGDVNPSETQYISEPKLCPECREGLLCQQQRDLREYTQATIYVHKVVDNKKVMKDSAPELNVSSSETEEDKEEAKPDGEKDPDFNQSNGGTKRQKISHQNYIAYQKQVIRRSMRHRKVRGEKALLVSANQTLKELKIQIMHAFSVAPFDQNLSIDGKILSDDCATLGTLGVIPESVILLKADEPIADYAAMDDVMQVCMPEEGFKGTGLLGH
Summary of the method: as §1

USP5 = target: T4, USP5 (UniProt P45974)
T4 sequence (whole entry): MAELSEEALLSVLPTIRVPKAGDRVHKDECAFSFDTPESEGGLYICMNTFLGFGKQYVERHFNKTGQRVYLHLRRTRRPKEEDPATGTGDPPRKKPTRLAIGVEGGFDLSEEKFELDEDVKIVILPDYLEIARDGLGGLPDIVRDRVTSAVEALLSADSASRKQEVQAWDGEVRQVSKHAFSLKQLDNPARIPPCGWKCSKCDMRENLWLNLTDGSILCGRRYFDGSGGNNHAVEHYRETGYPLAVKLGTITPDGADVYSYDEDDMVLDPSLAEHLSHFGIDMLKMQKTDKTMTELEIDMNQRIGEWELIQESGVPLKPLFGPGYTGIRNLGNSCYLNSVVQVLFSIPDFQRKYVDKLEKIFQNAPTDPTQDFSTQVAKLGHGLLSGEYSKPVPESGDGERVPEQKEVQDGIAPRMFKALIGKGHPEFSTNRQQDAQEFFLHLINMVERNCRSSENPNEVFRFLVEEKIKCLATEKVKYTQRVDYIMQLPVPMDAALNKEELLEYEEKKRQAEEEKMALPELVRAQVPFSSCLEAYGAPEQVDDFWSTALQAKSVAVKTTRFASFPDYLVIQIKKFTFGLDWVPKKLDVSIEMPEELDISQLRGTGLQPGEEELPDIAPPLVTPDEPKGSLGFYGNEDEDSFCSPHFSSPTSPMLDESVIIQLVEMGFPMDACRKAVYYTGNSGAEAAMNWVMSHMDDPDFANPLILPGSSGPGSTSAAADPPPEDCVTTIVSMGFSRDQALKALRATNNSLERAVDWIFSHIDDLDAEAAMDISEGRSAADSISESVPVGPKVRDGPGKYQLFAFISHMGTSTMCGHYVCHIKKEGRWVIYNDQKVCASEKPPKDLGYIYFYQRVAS
Summary of the method: as §1

USP54 = USP54 (UniProt Q70EL1)
Summary of the method: as §1

USP7 = USP7 (UniProt Q93009)
Summary of the method: as §1

USP8 = target: T5, USP8 (UniProt P40818)
T5 sequence (whole entry): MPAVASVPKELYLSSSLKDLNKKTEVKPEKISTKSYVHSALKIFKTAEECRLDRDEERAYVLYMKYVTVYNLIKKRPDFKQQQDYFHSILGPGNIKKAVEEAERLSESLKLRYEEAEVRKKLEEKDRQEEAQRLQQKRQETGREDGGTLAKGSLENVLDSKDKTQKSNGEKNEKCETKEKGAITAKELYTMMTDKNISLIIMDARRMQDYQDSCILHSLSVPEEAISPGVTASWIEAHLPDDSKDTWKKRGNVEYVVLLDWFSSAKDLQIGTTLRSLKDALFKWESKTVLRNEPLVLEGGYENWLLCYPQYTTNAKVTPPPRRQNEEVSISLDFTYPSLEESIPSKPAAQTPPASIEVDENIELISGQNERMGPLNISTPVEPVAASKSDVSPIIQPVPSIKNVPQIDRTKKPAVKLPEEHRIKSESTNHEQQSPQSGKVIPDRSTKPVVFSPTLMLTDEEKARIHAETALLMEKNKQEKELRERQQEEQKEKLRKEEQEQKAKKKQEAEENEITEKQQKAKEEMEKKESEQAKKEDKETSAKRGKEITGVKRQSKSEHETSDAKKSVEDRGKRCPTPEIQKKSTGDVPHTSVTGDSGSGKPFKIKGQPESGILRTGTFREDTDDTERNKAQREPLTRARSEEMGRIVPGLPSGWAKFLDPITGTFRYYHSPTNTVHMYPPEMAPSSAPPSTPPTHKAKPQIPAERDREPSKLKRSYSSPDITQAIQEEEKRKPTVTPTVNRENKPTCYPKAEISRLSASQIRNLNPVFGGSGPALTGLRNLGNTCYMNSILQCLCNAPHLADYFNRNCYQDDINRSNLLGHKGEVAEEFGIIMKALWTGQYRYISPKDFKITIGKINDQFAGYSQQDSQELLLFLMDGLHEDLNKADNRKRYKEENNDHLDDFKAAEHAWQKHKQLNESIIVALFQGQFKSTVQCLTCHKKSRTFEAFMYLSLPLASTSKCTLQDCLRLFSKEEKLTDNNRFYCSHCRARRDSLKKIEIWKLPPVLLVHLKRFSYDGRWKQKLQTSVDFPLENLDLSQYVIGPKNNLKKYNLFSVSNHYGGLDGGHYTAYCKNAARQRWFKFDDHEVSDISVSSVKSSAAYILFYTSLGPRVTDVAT
Summary of the method: as §1

USP9X = USP9X (UniProt Q93008)
Summary of the method: as §1

UniProt O00487 = target: UniProt O00487
Summary of the method: as §1

Measured: log2 ratio of Biotin-Ahx-Ub-VS probe labelling

Chain of USP9X (Q93008 whole entry): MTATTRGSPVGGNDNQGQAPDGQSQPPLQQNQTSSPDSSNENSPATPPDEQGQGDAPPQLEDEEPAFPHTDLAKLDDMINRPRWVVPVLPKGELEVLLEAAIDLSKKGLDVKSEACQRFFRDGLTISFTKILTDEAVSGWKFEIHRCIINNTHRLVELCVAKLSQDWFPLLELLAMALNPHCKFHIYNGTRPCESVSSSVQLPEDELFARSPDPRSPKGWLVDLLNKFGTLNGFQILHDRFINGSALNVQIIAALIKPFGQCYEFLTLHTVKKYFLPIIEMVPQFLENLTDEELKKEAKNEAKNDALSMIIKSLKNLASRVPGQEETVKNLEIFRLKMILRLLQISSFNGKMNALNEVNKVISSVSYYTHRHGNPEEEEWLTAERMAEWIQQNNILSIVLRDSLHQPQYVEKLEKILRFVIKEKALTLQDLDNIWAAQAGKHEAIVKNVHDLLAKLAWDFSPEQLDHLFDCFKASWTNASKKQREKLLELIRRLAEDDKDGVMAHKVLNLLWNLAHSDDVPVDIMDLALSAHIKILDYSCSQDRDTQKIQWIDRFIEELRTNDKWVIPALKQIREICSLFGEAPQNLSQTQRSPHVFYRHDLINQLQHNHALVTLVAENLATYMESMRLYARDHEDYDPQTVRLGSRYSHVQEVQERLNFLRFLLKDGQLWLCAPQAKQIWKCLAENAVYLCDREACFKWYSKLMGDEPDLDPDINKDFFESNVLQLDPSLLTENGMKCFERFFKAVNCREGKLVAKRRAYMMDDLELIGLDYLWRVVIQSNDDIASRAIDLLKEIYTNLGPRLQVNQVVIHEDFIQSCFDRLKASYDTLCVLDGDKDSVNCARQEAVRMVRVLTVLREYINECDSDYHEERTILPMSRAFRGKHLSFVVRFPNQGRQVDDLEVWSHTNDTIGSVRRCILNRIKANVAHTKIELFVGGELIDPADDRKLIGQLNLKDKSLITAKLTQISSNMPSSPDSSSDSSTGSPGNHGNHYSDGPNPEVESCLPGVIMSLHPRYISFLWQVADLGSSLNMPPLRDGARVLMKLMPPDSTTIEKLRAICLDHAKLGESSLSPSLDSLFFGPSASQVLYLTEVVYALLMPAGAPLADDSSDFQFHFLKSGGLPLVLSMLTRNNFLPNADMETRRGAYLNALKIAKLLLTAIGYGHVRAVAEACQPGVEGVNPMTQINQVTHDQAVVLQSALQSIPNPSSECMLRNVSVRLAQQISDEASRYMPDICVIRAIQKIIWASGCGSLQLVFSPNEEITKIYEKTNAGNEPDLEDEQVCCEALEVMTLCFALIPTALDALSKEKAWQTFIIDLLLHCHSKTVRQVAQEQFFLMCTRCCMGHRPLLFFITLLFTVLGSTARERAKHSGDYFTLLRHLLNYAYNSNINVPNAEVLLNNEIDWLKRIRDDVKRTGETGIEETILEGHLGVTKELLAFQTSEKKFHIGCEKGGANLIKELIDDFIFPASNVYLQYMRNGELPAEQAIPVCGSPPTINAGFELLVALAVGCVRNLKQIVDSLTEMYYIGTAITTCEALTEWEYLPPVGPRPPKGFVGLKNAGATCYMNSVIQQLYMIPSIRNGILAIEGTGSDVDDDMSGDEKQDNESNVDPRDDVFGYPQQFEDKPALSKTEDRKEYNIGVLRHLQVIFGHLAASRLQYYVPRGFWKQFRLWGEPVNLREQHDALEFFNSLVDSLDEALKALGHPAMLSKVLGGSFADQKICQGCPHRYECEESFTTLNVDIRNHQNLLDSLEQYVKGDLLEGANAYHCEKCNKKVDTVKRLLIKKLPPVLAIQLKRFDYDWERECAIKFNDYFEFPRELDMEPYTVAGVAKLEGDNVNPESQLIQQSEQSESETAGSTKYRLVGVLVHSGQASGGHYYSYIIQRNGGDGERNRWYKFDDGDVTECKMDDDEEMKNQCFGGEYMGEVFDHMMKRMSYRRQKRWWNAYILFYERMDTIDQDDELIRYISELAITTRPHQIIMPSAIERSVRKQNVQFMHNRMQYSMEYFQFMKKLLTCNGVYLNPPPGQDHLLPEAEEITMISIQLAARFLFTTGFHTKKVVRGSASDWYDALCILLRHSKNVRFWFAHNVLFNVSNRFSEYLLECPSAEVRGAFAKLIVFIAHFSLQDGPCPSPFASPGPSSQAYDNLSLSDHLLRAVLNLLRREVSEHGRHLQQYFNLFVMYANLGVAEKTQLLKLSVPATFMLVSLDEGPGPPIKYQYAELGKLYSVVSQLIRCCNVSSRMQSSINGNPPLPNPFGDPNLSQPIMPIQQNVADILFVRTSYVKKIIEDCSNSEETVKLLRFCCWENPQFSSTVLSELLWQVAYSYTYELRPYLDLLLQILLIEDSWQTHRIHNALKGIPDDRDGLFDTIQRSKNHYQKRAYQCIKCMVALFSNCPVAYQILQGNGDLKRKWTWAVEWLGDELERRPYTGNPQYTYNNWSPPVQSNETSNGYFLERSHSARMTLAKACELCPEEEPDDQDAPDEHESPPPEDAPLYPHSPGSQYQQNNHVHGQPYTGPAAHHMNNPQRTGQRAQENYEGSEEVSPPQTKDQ
Chain of USP54 (Q70EL1 whole entry): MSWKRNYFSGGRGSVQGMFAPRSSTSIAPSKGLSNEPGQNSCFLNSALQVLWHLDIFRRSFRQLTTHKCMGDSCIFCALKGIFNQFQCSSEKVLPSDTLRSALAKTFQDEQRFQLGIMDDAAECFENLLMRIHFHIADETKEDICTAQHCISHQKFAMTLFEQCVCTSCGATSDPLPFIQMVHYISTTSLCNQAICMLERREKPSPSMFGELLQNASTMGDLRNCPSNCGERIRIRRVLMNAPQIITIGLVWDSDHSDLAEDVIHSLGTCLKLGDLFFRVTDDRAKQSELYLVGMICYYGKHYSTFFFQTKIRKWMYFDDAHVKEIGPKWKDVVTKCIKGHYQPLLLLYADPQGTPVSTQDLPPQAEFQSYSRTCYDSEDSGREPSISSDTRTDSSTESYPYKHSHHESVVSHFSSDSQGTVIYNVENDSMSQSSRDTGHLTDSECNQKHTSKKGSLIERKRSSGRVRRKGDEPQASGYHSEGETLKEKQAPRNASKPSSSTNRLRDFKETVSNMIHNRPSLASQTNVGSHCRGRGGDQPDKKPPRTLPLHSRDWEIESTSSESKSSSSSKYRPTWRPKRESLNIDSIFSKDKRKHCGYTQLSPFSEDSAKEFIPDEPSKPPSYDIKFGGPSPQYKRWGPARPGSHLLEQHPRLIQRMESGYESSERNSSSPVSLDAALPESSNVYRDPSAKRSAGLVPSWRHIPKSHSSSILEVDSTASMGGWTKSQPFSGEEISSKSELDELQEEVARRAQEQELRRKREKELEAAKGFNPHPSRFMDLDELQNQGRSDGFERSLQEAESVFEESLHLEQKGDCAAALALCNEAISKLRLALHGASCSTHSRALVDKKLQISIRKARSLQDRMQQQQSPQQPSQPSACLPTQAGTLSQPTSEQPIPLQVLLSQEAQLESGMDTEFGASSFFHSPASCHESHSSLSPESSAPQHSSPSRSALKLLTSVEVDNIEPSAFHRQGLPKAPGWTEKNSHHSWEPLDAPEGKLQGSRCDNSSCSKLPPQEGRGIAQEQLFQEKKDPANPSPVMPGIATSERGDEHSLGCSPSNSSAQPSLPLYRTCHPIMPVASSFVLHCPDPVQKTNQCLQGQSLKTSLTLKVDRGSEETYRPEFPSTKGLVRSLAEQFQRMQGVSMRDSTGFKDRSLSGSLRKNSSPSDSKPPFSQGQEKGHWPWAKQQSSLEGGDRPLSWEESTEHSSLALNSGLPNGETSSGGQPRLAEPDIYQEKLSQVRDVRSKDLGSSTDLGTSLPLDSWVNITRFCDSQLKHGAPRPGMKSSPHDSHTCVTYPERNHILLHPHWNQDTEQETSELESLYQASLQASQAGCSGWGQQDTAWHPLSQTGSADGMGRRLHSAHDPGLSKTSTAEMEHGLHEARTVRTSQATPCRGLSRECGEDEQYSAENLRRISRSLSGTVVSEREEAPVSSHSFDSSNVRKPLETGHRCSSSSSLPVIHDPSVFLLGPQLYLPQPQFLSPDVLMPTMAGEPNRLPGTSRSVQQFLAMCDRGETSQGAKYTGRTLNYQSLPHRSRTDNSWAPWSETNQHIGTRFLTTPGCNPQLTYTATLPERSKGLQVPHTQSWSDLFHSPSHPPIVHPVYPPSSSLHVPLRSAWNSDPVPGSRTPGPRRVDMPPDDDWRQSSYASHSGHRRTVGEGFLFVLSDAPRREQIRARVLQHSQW
Chain of UniProt O00487 (O00487 whole entry): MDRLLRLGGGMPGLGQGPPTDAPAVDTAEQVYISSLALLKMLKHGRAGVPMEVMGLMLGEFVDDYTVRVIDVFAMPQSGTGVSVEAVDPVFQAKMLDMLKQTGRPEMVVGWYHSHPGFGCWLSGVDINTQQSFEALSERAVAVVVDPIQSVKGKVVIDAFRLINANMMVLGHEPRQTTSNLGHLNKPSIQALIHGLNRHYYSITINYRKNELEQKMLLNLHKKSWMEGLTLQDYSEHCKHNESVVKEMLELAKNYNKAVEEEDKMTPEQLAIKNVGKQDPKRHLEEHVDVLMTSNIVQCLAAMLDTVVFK
Chain of USP46 (P62068 whole entry): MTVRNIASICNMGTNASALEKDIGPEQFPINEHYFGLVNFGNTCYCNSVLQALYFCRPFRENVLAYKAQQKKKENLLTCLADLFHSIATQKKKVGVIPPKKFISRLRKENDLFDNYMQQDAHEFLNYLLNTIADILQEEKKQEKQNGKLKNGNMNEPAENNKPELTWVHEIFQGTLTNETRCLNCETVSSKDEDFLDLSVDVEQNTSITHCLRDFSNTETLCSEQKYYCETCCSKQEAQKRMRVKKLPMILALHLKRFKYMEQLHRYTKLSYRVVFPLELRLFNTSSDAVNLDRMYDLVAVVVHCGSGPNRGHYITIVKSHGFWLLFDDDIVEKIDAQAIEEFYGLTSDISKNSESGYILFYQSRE

CC(C)n1nccc1NC(=O)CCl
inactive: USP42 -0.0446 | USP46 0.0362 | USP47 -0.313 | USP48 -0.375 | USP5 0.00439 | USP54 0.614 | USP7 -0.278 | USP8 -0.493 | USP9X -0.225 | UniProt O00487 -0.188
